Results from PubChem BioAssay (Tox21).
Records with an inconclusive call do not appear. The source made the active and inactive calls. Unless noted, calls come from the whole dose curve; as a rule, active = well fitted curve in the direction sought with a large enough effect in the repeat runs; inconclusive = weak or mixed curves; inactive = no such curve, though single readings can be large; an effect the other way counts as inactive or inconclusive.

What was measured:
[1] = A CellTox Green Cytotoxicity Assay to monitor cytotoxicity in HEK293 cells - 32 hour (AID 1224881); note: nearly all actives have a fitted effect of over 40% in size
Method in brief: (§1)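 Seeding of HEK293 cells together with cytotoxicity dye preceded a 5 h incubation at 37 C/5% CO2. Test compounds in DMSO were then added and fluorescence monitored across 40 h.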

[2] = A CellTox Green Cytotoxicity Assay to monitor cytotoxicity in HepG2 cells - 0 hour (AID 1224882); note: nearly all actives have a fitted effect of over 35% in size
Method in brief: (§2)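 Nonlytic assay: viable cells exclude the dye, so fluorescence scales with cell death. HepG2 at 600 cells/well, compounds added after 5 h, signal read across 40 h.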

[3] = A CellTox Green Cytotoxicity Assay to monitor cytotoxicity in HepG2 cells - 32 hour (AID 1224883); note: nearly all actives have a fitted effect of over 50% in size
Method in brief: as §2

[4] = A CellTox Green Cytotoxicity Assay to monitor cytotoxicity in HEK293 cells - 8 hour (AID 1224884); note: nearly all actives have a fitted effect of over 35% in size
Method in brief: as §1

[5] = qHTS RealTime-Glo MT Cell Viability Assay in HepG2 cells - 16 hour (AID 1224885); note: nearly all actives have a fitted effect of over 50% in size
Method in brief: (§3)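 Cell number in HepG2 cultures estimated from NanoLuc luminescence generated by metabolic reduction of a prosubstrate by living cells. The homogeneous, nonlytic format allowed repeated reads at 0, 8, 16, 24, 32 and 40 h of compound exposure.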

[6] = qHTS RealTime-Glo MT Cell Viability Assay in HEK293 cells - 24 hour (AID 1224886); note: nearly all actives have a fitted effect of over 50% in size; note: potency is the fitted concentration of half-maximal effect; for activity change, negative = cytotoxicity: top concentration of the series differs between compounds
Method in brief: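 Homogeneous bioluminescent viability format in HEK293 cells (600 cells/well). Following 5 h at 37 C/5% CO2, 23 nL compound was pintooled; the signal was measured repeatedly during 40 h incubation.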

[7] = qHTS RealTime-Glo MT Cell Viability Assay in HEK293 cells - 8 hour (AID 1224887); note: nearly all actives have a fitted effect of over 50% in size; note: potency is the fitted concentration of half-maximal effect; for activity change, negative = cytotoxicity: top concentration of the series differs between compounds
Method in brief: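 Tox21 screen in HEK293 using RealTime-Glo MT chemistry, with cells and reagent co-dispensed. Luminescence proportional to viable cell number was captured at intervals during 40 h compound exposure at 37 C.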

[8] = A CellTox Green Cytotoxicity Assay to monitor cytotoxicity in HEK293 cells - 16 hour (AID 1224888); note: nearly all actives have a fitted effect of over 35% in size
Method in brief: as §1

[9] = qHTS RealTime-Glo MT Cell Viability Assay in HepG2 cells - 0 hour (AID 1224889); note: nearly all actives have a fitted effect of over 50% in size
Method in brief: as §3

[10] = A CellTox Green Cytotoxicity Assay to monitor cytotoxicity in HepG2 cells - 8 hour (AID 1224890); note: nearly all actives have a fitted effect of over 45% in size
Method in brief: as §2

[11] = qHTS assay to identify small molecule antagonists of the estrogen receptor alpha (ER-alpha) signaling pathway using the BG1 cell line in the presence of 0.1 nM 17-beta-estradiol - cell viability counter screen (AID 1259241); note: nearly all actives have a fitted effect of over 40% in size
Method in brief: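 Cells were plated and left 24 hr, compounds in DMSO were pinned in, 17beta-estradiol was added to 0.1 nM final, and after 22 hr CellTiter-Fluor reagent was added for 30 min before fluorescence was read.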

[12] = qHTS assay to identify small molecule antagonists of the androgen receptor (AR) signaling pathway using the MDA cell line in the presence of 0.5 nM R1881 - cell viability counter screen (AID 1259242); note: nearly all actives have a fitted effect of over 45% in size
Method in brief: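 R1881 at 0.5 nM final stimulated MDA-kb2 cells during 16 hr compound treatment at 37C. Cytotoxicity read: CellTiter-Fluor fluorescence after 30 min.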

[13] = qHTS assay to identify small molecule HDAC inhibitors (AID 1259364);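 note: wild-type HCT-116 cells with endogenous class I/II HDAC activity; top concentration of the series differs between compounds; nearly all actives have a fitted effect of over 45% in size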
Method in brief: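 Relative class I and II HDAC activity is taken from the luminogenic signal in HCT-116 cells, with compound exposure 2 hr and reagent development 30 min at room temperature.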

[14] = qHTS assay to identify small molecule HDAC inhibitors - cell viability counter screen (AID 1259365)
Method in brief: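 Counter screen in wild-type HCT-116 cells: compounds dissolved in DMSO are pin-transferred onto overnight-plated cells and left 2hr at 37C. ATP-based CellTiter-Glo luminescence then measures viable cells.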

[15] = qHTS assay to identify small molecule agonists of the sonic hedgehog signaling (Shh) pathway - cell viability counter screen (AID 1259366); note: nearly all actives have a fitted effect of over 50% in size
Method in brief: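 Cells are plated at 2,000 per well and left 4hr at 37C, 5% CO2 before compound addition. After 23hr of treatment, CellTiter-Fluor reagent is added for 1hr at 37C and fluorescence is measured.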

[16] = qHTS assay to identify small molecule antagonists of the sonic hedgehog signaling (Shh) pathway - cell viability counter screen (AID 1259367); note: nearly all actives have a fitted effect of over 55% in size
Method in brief: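 Seed 3T3 Gli1-Luc cells at 2,000 per well; incubate 4 hr; add compound in DMSO, then conditioned medium; incubate at 37C with 5% CO2; add CellTiter-Fluor after 23 hr; read fluorescence 1 hr later.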

[17] = qHTS assay to identify small molecule agonists of the sonic hedgehog signaling (Shh) pathway (AID 1259368; calls by dose curve;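 note: NIH/3T3-derived 3T3Gli1-Luc cells carrying a stable Gli1-driven firefly luciferase reporter; series mostly up to about 92 µM; nearly all actives have a fitted effect of over 15% in size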)
Method in brief: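 Mouse fibroblast (NIH/3T3) reporter cells with stably integrated Gli1-Luc were treated 24 hr with compound; firefly luciferase luminescence served as the read-out.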

[18] = molecular target: Androgen receptor (Homo sapiens) (UniProt P10275); test: qHTS assay to identify small molecule antagonists of the androgen receptor (AR) signaling pathway using the MDA cell line in the presence of 0.5 nM R1881 (AID 1259243); note: nearly all actives have a fitted effect of over 50% in size
Method in brief: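 We exposed MDA-kb2 cells to compounds under 0.5 nM R1881 stimulation for 16 hr at 37C and quantified MMTV-driven luciferase by luminescence.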

[19] = molecular target: Estrogen receptor (Homo sapiens) (UniProt P03372); test: qHTS assay to identify small molecule antagonists of the estrogen receptor alpha (ER-alpha) signaling pathway using the BG1 cell line in the presence of 0.1 nM 17-beta-estradiol (AID 1259244); note: nearly all actives have a fitted effect of over 50% in size
Method in brief: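 VM7Luc4E2; 4xERE-luciferase; 0.1 nM E2 final; 22 h co-incubation, 37C; ONE-Glo luminescence after 30 min at room temperature.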

[20] = qHTS assay to identify small molecule phospholipidosis (PLD) inducers (AID 1259344; active = well fitted curve in the direction sought with a large enough effect; an effect the other way counts as inactive or inconclusive)
Method in brief: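 Quantitative HTS in HepG2: compound plus LipidTOX Red dye for 24 h, paraformaldehyde fixation with Hoechst 33342, widefield high-content imaging; amiodarone as positive and DMSO as negative control.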
% is set by controls: 0 for no effect and ±100 for the full control effect.

Estrogen receptor (Homo sapiens), sequence (P03372 whole entry, looked up): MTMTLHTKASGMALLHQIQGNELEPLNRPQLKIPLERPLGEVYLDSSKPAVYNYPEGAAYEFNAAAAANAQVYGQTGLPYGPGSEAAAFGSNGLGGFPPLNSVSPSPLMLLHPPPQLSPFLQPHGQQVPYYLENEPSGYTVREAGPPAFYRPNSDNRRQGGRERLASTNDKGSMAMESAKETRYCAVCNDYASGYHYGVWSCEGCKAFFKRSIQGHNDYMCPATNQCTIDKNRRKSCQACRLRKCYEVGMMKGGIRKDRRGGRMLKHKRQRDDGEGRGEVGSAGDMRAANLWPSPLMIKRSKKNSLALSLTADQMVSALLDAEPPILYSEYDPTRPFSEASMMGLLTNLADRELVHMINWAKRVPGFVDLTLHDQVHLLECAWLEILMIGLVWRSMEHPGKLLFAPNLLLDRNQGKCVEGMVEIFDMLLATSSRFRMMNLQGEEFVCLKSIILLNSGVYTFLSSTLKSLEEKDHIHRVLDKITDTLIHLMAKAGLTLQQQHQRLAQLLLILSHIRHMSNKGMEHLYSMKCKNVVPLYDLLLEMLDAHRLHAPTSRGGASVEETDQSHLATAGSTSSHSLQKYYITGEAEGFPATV
Androgen receptor (Homo sapiens), sequence (P10275 whole entry, looked up): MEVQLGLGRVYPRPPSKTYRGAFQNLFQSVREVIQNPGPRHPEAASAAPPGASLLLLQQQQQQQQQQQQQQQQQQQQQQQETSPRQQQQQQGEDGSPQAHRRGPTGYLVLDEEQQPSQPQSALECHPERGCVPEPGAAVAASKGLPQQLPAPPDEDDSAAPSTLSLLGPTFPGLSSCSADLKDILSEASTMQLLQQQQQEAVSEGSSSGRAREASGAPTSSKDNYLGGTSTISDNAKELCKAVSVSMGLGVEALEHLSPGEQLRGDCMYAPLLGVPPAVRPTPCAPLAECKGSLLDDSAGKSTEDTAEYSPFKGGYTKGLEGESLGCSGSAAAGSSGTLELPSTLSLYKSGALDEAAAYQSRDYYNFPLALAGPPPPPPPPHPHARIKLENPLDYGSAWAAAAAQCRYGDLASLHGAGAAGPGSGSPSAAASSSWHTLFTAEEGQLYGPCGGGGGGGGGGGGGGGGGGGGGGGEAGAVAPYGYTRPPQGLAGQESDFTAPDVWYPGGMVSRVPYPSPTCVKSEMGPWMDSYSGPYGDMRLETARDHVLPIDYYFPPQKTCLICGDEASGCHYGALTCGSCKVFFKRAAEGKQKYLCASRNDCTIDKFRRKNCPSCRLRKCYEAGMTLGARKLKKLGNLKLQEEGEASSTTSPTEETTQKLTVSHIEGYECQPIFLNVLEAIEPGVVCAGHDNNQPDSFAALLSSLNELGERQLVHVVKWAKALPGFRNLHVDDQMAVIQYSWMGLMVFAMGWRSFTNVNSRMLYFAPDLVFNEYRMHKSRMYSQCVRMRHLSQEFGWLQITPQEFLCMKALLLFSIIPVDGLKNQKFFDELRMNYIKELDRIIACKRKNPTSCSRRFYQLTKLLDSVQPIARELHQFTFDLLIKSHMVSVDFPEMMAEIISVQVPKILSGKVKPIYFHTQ

[O]=[Bi]
inactive: cytotoxicity increase [1] -0.855% [at 6.97 µM] | cytotoxicity [2] 1.27% [at 6.97 µM] | cytotoxicity increase [3] -9.49% [at 6.97 µM] | cytotoxicity increase [4] -5.25% [at 6.97 µM] | activity change, negative = cytotoxic [5] 1.05% [at 6.97 µM] | activity change, negative = cytotoxicity [6] 5.04% [at 6.97 µM] | activity change, negative = cytotoxicity [7] 1.28% [at 6.97 µM] | activity change [8] -2.4% [at 6.97 µM, stronger effect = higher value] | activity change, negative = cytotoxicity [9] 1.28% [at 6.97 µM] | cytotoxicity increase [10] 2.13% [at 6.97 µM] | activity change, negative = cytotoxicity [11] -2.05% [at 8.39 µM] | viability change, negative = cytotoxic [12] 1.95% [at 8.39 µM] | activity change, negative = inhibition [13] 9.82% [at 8.39 µM] | activity change, negative = cytotoxicity [14] -2.43% [at 8.39 µM] | viability change, negative = cytotoxic [15] 11.3% [at 8.39 µM] | viability change, negative = cytotoxic [16] -5.4% [at 8.39 µM] | activity change [17] -0.104% [at 8.39 µM, stronger effect = higher value]

Nc1ccc(C(=O)OCCCOC(=O)c2ccc(N)cc2)cc1
active: Potency [6] 43.6 µM | Potency [7] 43.6 µM
inactive: Potency [1] | Potency [2] | Potency [3] | Potency [4] | Potency [5] | Potency [8] | Potency [9] | Potency [11] | Potency [12] | Potency [13] | Potency [14] | Potency [15] | Potency [16]

O=C(O)c1c(O)c(-c2ccccc2)nc2ccccc12
inactive: Potency [1] | Potency [2] | Potency [3] | Potency [4] | Potency [5] | Potency [6] | Potency [7] | Potency [8] | Potency [10] | Potency [11] | Potency [12] | Potency [18] | Potency [19] | Potency [13] | Potency [14] | Potency [15] | Potency [16] | Potency [17]

CCCOCCOCCO
inactive: Potency [1] | Potency [2] | Potency [3] | Potency [4] | Potency [5] | Potency [6] | Potency [7] | Potency [8] | Potency [10] | Potency [11] | Potency [12] | Potency [19] | Potency [14] | Potency [15] | Potency [16] | Potency [17]

CN(C(=O)C(Cl)Cl)c1ccc(OC(=O)c2ccco2)cc1
inactive: Potency [1] | Potency [2] | Potency [3] | Potency [4] | Potency [5] | Potency [6] | Potency [7] | Potency [8] | Potency [9] | Potency [11] | Potency [12] | outcome [20] | Potency [13] | Potency [14] | Potency [15] | Potency [16] | Potency [17]

Nc1c(I)cc(I)c(C(=O)N(CCC(=O)O)c2ccccc2)c1I
inactive: Potency [1] | Potency [2] | Potency [3] | Potency [4] | Potency [5] | Potency [6] | Potency [7] | Potency [8] | Potency [9] | Potency [11] | Potency [12] | Potency [18] | Potency [13] | Potency [14] | Potency [15] | Potency [16] | Potency [17]

CCCCN(CCCC)C(=S)SSC(=S)N(CCCC)CCCC
active: Potency [6] 48.5 µM | Potency [7] 34.3 µM
inactive: Potency [1] | Potency [2] | Potency [3] | Potency [4] | Potency [5] | Potency [8] | Potency [10] | Potency [11] | Potency [12] | Potency [19] | Potency [13] | Potency [14] | Potency [16] | Potency [17]
